1 compound from PubChem BioAssay (EPA / NIEHS) can be followed below.

Molecules are shown by their SMILES. Inconclusive results are not listed. Active and inactive are the calls of the source. How the source made its calls: active means hit-call score of the fitted dose curve at least 0.9, where 1 is the maximum; inconclusive means response in the unintended direction; inactive means score below 0.9.

For experiment [1], the target named is Estrogen receptor beta (Homo sapiens) (UniProt Q92731). Kind of experiment: ATG_hERb_XSP1: Attagene TRANS-FACTORIAL Multi-Species (XSP1) HepG2 Assay for human Estrogen Receptor (ESR2) (AID 2283788). In outline: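 HepG2 cells transiently transfected with GAL4-UAS multiplexed reporter units, 3 nM 6-alpha-fluorotestosterone present; 24 h exposure. Reporter mRNA measured by RT-PCR, fluorescent labelling and capillary electrophoresis; gain of signal fitted against DMSO.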
Estrogen receptor beta (Homo sapiens), sequence (Q92731 whole entry, looked up, the tested form may be a part): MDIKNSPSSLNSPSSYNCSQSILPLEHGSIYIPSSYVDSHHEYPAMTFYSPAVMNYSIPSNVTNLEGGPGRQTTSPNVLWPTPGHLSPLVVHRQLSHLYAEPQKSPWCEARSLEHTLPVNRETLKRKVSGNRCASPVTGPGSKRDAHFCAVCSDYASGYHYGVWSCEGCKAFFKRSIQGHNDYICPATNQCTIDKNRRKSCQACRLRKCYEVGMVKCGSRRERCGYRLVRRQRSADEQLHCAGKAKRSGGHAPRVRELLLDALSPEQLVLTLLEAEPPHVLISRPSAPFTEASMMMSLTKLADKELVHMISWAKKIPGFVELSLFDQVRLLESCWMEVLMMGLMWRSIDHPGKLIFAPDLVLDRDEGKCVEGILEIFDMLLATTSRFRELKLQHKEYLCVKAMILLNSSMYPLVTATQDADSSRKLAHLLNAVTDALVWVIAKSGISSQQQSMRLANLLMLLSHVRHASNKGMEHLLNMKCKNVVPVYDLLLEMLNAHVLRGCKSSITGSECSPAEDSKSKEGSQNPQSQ

Experiment [2] can be described thus: ATG_M_06_XSP1: Attagene TRANS-FACTORIAL Multi-Species (XSP1) HepG2 Assay for M06 Transcription Factor (Internal Marker) (AID 2283790). In outline:
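Transfected HepG2 multi-reporter system treated 24 h in the presence of 3 nM 6-alpha-fluorotestosterone. The M06 internal marker transcript was quantified by RT-PCR with capillary electrophoresis as a background control, and gain of signal was scored versus DMSO.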

The nature of experiment [3]: ATG_M_61_XSP1: Attagene TRANS-FACTORIAL Multi-Species (XSP1) HepG2 Assay for M61 Transcription Factor (Internal Marker) (AID 2283797). In outline:
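HepG2 cells transiently transfected with multiplexed GAL4-driven reporter units, dosed 24 h with 3 nM 6-alpha-fluorotestosterone present. Reporter mRNA quantified by RT-PCR, 6-FAM labelling, HpaI digestion and capillary electrophoresis; internal-marker background control, gain of signal versus DMSO.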

The nature of experiment [4]: ATG_M_19_XSP1: Attagene TRANS-FACTORIAL Multi-Species (XSP1) HepG2 Assay for M19 Transcription Factor (Internal Marker) (AID 2283798). In outline: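 HepG2 cells transiently transfected with multiplexed GAL4-UAS reporter units, dosed 24 h with 3 nM 6-alpha-fluorotestosterone present for partial AR stimulation. Reporter mRNA measured by RT-PCR with capillary electrophoresis; gain-of-signal fitted relative to DMSO.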

The nature of experiment [5]: ATG_M_32_XSP1: Attagene TRANS-FACTORIAL Multi-Species (XSP1) HepG2 Assay for M32 Transcription Factor (Internal Marker) (AID 2283799). In outline:
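HepG2 cells transiently transfected with multi-species TRANS reporter units, dosed 24 h with 3 nM 6-alpha-fluorotestosterone present. Internal-marker reporter mRNA quantified by RT-PCR and capillary electrophoresis; positive-direction fit versus DMSO.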

Experiment [6] has as its target Peroxisome proliferator-activated receptor gamma (Homo sapiens) (UniProt P37231). Kind of experiment: ATG_hPPARg_XSP1: Attagene TRANS-FACTORIAL Multi-Species (XSP1) HepG2 Assay for human Peroxisome Proliferator-activated Receptor gamma (PPARg) (AID 2283800). In outline: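 HepG2 cells transiently transfected with GAL4-UAS reporter units carrying chimeric NR-Gal4 proteins; 3 nM 6-alpha-fluorotestosterone present. After 24 h dosing, reporter mRNA quantified by RT-PCR and capillary electrophoresis; gain of signal relative to DMSO.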

Experiment [7] concerns zebrafish Peroxisome Proliferator-activated Receptor gamma (PPARg), gene 557037. The experiment is described as follows: ATG_zfPPARg_XSP1: Attagene TRANS-FACTORIAL Multi-Species (XSP1) HepG2 Assay for zebrafish Peroxisome Proliferator-activated Receptor gamma (PPARg) (AID 2283801). In outline:
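HepG2 cells transiently transfected with GAL4-UAS reporter units including a zebrafish PPARg–GAL4 chimera, dosed 24 h with 3 nM 6-alpha-fluorotestosterone present. Reporter mRNA quantified by RT-PCR, FAM labelling, HpaI digestion and capillary electrophoresis; induction versus DMSO.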

Experiment [8] addresses mouse Peroxisome Proliferator-activated Receptor gamma (PPARg), Pparg (gene 19016) (UniProt P37238). The experiment is described as follows: ATG_mPPARg_XSP1: Attagene TRANS-FACTORIAL Multi-Species (XSP1) HepG2 Assay for mouse Peroxisome Proliferator-activated Receptor gamma (PPARg) (AID 2283802). Here is the method: ATG_XSP1_multi-species_TRANS is a cell-based, multiplexed assay created by modifying the existing Attagene TRANS-FACTORIAL system to include a panel of nuclear receptors from some or all the following species: human (Homo sapiens), mouse (Mus musculus), frog (Xenopus laevis), zebrafish (Danio rerio), chicken (Gallus gallus), and turtle (Chrysemys picta). The ECOTOX-FACTORIAL format uses HepG2, a human liver cell line, with measurements taken at 24 hours after chemical dosing in a 24-well plate. Xsp1 included 3 nM 6-alpha-fluorotestosterone to partially stimulate the androgen receptor.ATG_mPPARg_XSP1 is one of 29 assay components measured or calculated from the ATG_XSP1_multi-species_TRANS assay. It is designed to make measurements of mRNA induction, a form of inducible reporter, as detected with fluorescence intensity signals by Reverse transcription polymerase chain reaction (RT-PCR) and Capillary electrophoresis technology.The assay endpoint ATG_mPPARg_XSP1 was analyzed in the positive analysis fitting direction relative to DMSO as the negative control and baseline of activity. […] Furthermore, this assay endpoint can be referred to as a primary readout, because this assay has produced multiple assay endpoints where this one serves a reporter gene function. […]

Experiment [9] deals with Nuclear receptor subfamily 1 group I member 2 (Mus musculus) (UniProt O54915). The experiment is described as follows: ATG_mPXR_XSP1: Attagene TRANS-FACTORIAL Multi-Species (XSP1) HepG2 Assay for mouse Pregnane X Receptor (PXR) (AID 2283803). In outline: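 Transiently transfected HepG2 cells expressing a receptor-Gal4 chimera drive a GAL4-UAS reporter; 3 nM 6-alpha-fluorotestosterone included. Reporter mRNA read 24 h post-dose by RT-PCR and capillary electrophoresis; gain of signal relative to DMSO.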
Nuclear receptor subfamily 1 group I member 2 (Mus musculus), sequence (O54915 whole entry, looked up, the tested form may be a part): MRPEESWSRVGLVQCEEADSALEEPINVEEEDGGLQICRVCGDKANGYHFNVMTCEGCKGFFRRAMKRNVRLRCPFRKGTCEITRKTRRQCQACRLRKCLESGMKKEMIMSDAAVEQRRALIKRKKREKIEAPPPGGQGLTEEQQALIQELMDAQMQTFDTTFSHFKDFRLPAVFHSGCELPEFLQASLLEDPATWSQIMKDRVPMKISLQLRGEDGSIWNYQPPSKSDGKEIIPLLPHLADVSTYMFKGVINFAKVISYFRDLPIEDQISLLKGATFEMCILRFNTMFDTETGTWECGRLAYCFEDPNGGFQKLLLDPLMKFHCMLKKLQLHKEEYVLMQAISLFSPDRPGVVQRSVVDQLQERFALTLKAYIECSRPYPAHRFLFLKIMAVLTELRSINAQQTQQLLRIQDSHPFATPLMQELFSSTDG

The subject of experiment [10] is turtle Thyroid Hormone Receptor, alpha (TRa), gene 101949057. Kind of experiment: ATG_trTRa_XSP1: Attagene TRANS-FACTORIAL Multi-Species (XSP1) HepG2 Assay for turtle Thyroid Hormone Receptor, alpha (TRa) (AID 2283806). In outline:
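HepG2 cells transiently transfected with GAL4-UAS reporter units and chimeric receptor-Gal4 constructs, with 3 nM 6-alpha-fluorotestosterone present. Reporter mRNA was quantified 24 h after dosing by RT-PCR, 6-FAM labelling and capillary electrophoresis; gain of signal versus DMSO.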

Peroxisome proliferator-activated receptor gamma (Homo sapiens), sequence (P37231 whole entry, looked up, the tested form may be a part): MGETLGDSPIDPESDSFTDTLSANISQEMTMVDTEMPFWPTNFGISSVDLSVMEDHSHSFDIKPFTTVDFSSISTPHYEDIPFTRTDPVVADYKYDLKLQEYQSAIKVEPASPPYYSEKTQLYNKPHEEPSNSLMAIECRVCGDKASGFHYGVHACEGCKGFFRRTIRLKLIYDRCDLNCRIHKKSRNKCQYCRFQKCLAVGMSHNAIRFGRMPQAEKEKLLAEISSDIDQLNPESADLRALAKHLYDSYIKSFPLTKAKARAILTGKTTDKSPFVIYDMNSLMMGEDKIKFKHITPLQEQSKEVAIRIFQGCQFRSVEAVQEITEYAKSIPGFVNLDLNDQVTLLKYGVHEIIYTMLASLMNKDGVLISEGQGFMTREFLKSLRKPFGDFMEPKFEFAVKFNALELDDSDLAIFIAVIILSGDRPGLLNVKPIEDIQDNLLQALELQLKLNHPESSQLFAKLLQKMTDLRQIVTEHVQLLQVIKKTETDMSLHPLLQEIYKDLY
mouse Peroxisome Proliferator-activated Receptor gamma (PPARg), Pparg (gene 19016), sequence (P37238 whole entry, looked up): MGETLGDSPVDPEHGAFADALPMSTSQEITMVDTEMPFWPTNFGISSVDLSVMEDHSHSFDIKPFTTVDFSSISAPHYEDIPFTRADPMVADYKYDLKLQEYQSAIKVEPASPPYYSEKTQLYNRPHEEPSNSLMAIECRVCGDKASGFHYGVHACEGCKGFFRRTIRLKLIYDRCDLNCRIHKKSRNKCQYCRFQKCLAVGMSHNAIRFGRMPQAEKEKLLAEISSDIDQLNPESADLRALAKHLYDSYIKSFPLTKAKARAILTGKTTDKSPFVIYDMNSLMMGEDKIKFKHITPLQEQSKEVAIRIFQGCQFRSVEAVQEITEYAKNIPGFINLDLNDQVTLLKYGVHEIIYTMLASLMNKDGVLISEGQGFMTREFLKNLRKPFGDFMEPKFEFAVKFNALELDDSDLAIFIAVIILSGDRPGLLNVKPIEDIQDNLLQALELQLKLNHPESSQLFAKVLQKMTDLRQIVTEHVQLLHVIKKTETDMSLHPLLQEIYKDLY

As a reminder, the AC50 is the concentration at which the activity in the assay is half-maximal. For the compound `O=P(Oc1ccccc1)(Oc1ccccc1)Oc1ccccc1`, the compound was classed as inactive in [1], in experiment [2], in experiment [3], in experiment [4], in experiment [5] and in experiment [10]. Besides, the AC50 in experiment [6] was 6.88 µM (active); in experiment [7], 8.08 µM (active); in experiment [8] it was 6.18 µM (active); in experiment [9], 0.367 µM (active).
